Experimental data as given in PubChem BioAssay AID431 (Sanford-Burnham Center for Chemical Genomics, 2006).
Among all 63,000 compounds or so, about 1,100 (1.7%) were called active.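 How the source made its calls: active means compounds whose percent cytotoxicity in the single-dose primary screen, scaled between solvent and toxic-drug controls, exceeds 50; inactive means the rest.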 What follows is part of a selection rich in actives, with near analogues and random picks from the rest. Entries with a potency or affinity are not part of this list.

Assay: viability loss of HPDE-C7K cells – cell-based, fluorescence, HTS, primary screen (AID 431);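 further: 0% = DMSO solvent wells and 100% = doxorubicin-treated wells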
Details: HPDE-C7K KRASV12 cells, Alamar Blue viability, 48 h; at 10 µM; hits give high values

| SMILES | cytotoxicity |
| --- | --- |
| CCOc1ccccc1N1CC(O)=C(c2nc3ccccc3s2)C1=N | 64.8% (active) |
| O=C(C1=C(O)C(=O)N(CCN2CCOCC2)C1c1ccccc1)c1cccs1 (centres undefined) | -12.1% (inactive) |
| O=C(CSc1nnc(COc2ccccc2)o1)NCCc1ccccc1 | -27.9% (inactive) |
| CCCC(=O)c1cc(F)c(N2CCN(C(=O)OCC)CC2)cc1C | -0.7% (inactive) |
| CCOC(=O)c1ccc(-n2c(N)c(C(=O)NCc3ccco3)sc2=S)cc1 | 10.8% (inactive) |
| O=C(Nc1ccc2oc(-c3ccccc3F)nc2c1)c1ccc2c(c1)OCCO2 | 83.6% (active) |
| COC(=O)CC1Oc2ccccc2N(Cc2ccc(C)cc2)C1=O (centres undefined) | 1.3% (inactive) |
| Cc1ccc(C(=O)c2coc3ccc(O)c(CN4CCN(C)CC4)c23)cc1 | -9% (inactive) |
| COc1ccc(OC)c(C2C(C#N)=C(N)Oc3cc(N)ccc32)c1 (centres undefined) | 9.4% (inactive) |
| COC(=O)c1ccc(C(=O)OC)c(NS(C)(=O)=O)c1 | -2.8% (inactive) |
| COc1cccc(C(=O)Nc2nnc(-c3ccc(Cl)cc3)o2)c1 | 85% (active) |
| CS(=O)(=O)N(CC(=O)N1CCN(Cc2ccccc2)CC1)Cc1ccccc1 | -3% (inactive) |
| O=C(Nc1nnc(-c2ccco2)o1)C1CCCCC1 | 4.3% (inactive) |
| CCCNC(=O)Cc1ncn[nH]1 | 3.6% (inactive) |
| Cc1ccc(-c2cc(C(=O)N3CCOCC3)c3ccccc3n2)cc1 | 1.8% (inactive) |
| O=C(CSc1nc2ccccc2c(=O)n1Cc1ccco1)NCc1ccccc1 | 58.5% (active) |
| COc1ccc(NC(=O)c2ccc(-n3nc(C)c[n+]3[O-])cc2)cc1 | -7.1% (inactive) |
| COc1ccc(S(=O)(=O)N(CC(=O)O)c2ccccc2)cc1 | 8.5% (inactive) |
| Cc1ccc(CNc2ccc3c(c2)OCO3)c(C)c1 | 64.8% (active) |
| Cc1ccc2cccc(OC(=O)c3ccc4c(c3)OCCO4)c2n1 | 54.5% (active) |
| O=C(c1ccc(Cl)cc1)N1CCCOC1 | 0.8% (inactive) |
| N#CC1=C(N)C(C#N)(C#N)[C@H](c2ccoc2)[C@H]2CN(Cc3ccccc3)CC=C12 | 81.4% (active) |

| SMILES | cytotoxicity |
| --- | --- |
| COc1ccc(C(=O)c2ccc(OC)c(OC)c2)cc1OC | -8.4% (inactive) |
| CCOC(=O)C1CCN(Cc2nc3ccccc3c(=O)n2-c2ccc(OCC)cc2)CC1 | 7.8% (inactive) |
| CCc1ccc(-c2cn3nc(C)c(C)nc3n2)cc1 | -7.6% (inactive) |
| COc1cc(C2=NOC(C(=O)NCc3ccco3)C2)cc(OC)c1OC (centres undefined) | 10.5% (inactive) |
| Cc1cc2n(n1)C(c1ccccc1)Nc1ccccc1-2 (centres undefined) | 15.3% (inactive) |
| COc1ccc(C(=O)N2CCOCC2)cc1Br | -1% (inactive) |
| c1ccc(-n2c(-c3ccco3)nnc2N2CCOCC2)cc1 | -4.7% (inactive) |
| Cn1c(=O)c2c(SCc3cccnc3)nc(C3CC3)nc2n(C)c1=O | -15.9% (inactive) |
| Clc1ccc(-n2ncc3c(NCc4ccco4)ncnc32)cc1 | 8.8% (inactive) |
| CCN(CC)CCOc1nc(C)nc2c1oc1ccccc12 | -1.3% (inactive) |
| CC1(C)CC(=O)C2=C(C1)NC(SCC(=O)Nc1ccccc1)=C(C#N)C2c1ccco1 (centres undefined) | -6.1% (inactive) |
| COc1cc(C(=O)OC(C)CN2CCN(C)CC2)cc(OC)c1OC (centres undefined) | -37.3% (inactive) |
| COc1cc(C2C(C#N)=C(N)Oc3cc(C)oc(=O)c32)cc2c1OCO2 (centres undefined) | -4.3% (inactive) |
| CC1CCc2nn(CC(=O)NCCN3CCOCC3)cc2C1 (centres undefined) | -3.4% (inactive) |
| COc1cc2c(cc1OC)C1Cc3ccc(OC)c(OC)c3CN1CC2 (centres undefined) | -5% (inactive) |
| COc1cccc(CCC(=O)O)c1OC | -7% (inactive) |
| COc1ccc(CNC(=O)Cc2ccc(OC)c(S(=O)(=O)N3CCOCC3)c2)cc1 | 3.6% (inactive) |
| O=C1C(=C(O)c2ccccc2)C(=O)c2ccccc21 | 2% (inactive) |
| Cc1ccc2[nH]c3c(c2c1)CCC3=O | -12.2% (inactive) |
| CC(C)c1nc(N2CCN(C(=O)c3ccco3)CC2)c2c3c(sc2n1)CCCC3 | -14.3% (inactive) |
| CCOc1ccccc1Oc1coc2cc(O)ccc2c1=O | -11.5% (inactive) |
| O=C(Cn1cc2c(n1)CCCC2)Nc1ccccc1Cl | -7.1% (inactive) |

| SMILES | cytotoxicity |
| --- | --- |
| Cc1nc(NCC2CCCO2)c2oc3ccccc3c2n1 (centres undefined) | 6.5% (inactive) |
| CCOC(=O)C1CCN(Cc2ccccc2C(F)(F)F)CC1 | -13.3% (inactive) |
| Cc1ccc(N2CC(C(=O)N3CCN(C(=O)c4ccco4)CC3)CC2=O)cc1 (centres undefined) | 52.5% (active) |
| CC(=O)Oc1ccc(N2C(=O)CCC2=O)cc1 | -3.8% (inactive) |
| CC(=O)c1cccc(NC(=O)CN(Cc2ccccc2)S(C)(=O)=O)c1 | -3.4% (inactive) |
| COC(=O)c1ccccc1NC(=O)c1ccc(COc2ccccc2)o1 | 10.5% (inactive) |
| CCn1cc(/C=C(/C#N)S(=O)(=O)c2ccccc2)cn1 | 2.3% (inactive) |
| COCCOC(=O)c1c(C)oc2ccc(NS(=O)(=O)c3ccccc3)cc12 | 17.1% (inactive) |
| CC(C)(C)C(=O)/C=C(N)/C=C/c1ccccc1 | -7% (inactive) |
| COc1ccc(CNC(=O)C(C#N)c2nc3ccccc3nc2N2CCN(C)CC2)cc1 (centres undefined) | 76.5% (active) |
| COC(=O)c1ccccc1NC(=O)Cn1c(-c2nonc2N)nc2ccccc21 | 41.3% (inactive) |
| CCC1CCCCN1c1nc(-c2cccc(OC)c2O)nc2ccccc12 (centres undefined) | 8.3% (inactive) |
| Cc1ccc2[nH]c3c(N4CCN(Cc5ccc6c(c5)OCO6)CC4)ncnc3c2c1 | 34.4% (inactive) |
| O=C(Nc1ccc(N2CCN(C(=O)c3ccco3)CC2)c(Cl)c1)c1c(F)c(F)c(F)c(F)c1F | 103% (active) |
| COC(=O)C1CCN(C(=O)COC(=O)Cc2c[nH]c3ccccc23)CC1 | 2.5% (inactive) |
| Cc1csc(NC(=O)CSc2ncnc3c2cnn3-c2ccccc2Cl)n1 | 31.8% (inactive) |
| N#Cc1ccc(NC(=O)Nc2ccc(Cl)cc2)cc1 | 67.5% (active) |
| COc1ccc(-c2nc(CS(=O)CC(=O)NCC3CCCO3)c(C)o2)cc1 (centres undefined) | -1.7% (inactive) |
| O=C(O)CCC(=O)OCC1CCCO1 (centres undefined) | -8.8% (inactive) |
| O=C(Nc1nc2ccccc2n1CCN1CCCC1)c1ccc(Cl)cc1 | 62.1% (active) |
